Key:
Test in all cases: log2 ratio of Biotin-Ahx-Ub-VS probe labelling (fragment/DMSO); higher = less target engagement (more negative = stronger competition), active = hit call of the paper (q ≤ 0.05, log2 ratio ≤ -1)
Settings in all cases: compound concentration: 200 uM; treatment time: 3 h
USP34 = USP34 (UniProt Q70CQ2)
Outline: (§1)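 Triplicate samples of HEK293T lysate, 495 µg each, received fragment at 200 µM or vehicle for 3 h, followed by Biotin-Ahx-Ub-VS (0.5 µM final) for 1 h. After NeutrAvidin enrichment of labelled DUBs and LysC/trypsin digestion, peptides were run by diaPASEF LC-MS/MS. The values are average log2 fragment/vehicle ratios from global-median-normalised Spectronaut label-free quantities, tested by unpaired t-test on proteins having ≥2 unique peptides.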

USP36 = target: T1, USP36 (UniProt Q9P275)
T1 sequence (whole entry): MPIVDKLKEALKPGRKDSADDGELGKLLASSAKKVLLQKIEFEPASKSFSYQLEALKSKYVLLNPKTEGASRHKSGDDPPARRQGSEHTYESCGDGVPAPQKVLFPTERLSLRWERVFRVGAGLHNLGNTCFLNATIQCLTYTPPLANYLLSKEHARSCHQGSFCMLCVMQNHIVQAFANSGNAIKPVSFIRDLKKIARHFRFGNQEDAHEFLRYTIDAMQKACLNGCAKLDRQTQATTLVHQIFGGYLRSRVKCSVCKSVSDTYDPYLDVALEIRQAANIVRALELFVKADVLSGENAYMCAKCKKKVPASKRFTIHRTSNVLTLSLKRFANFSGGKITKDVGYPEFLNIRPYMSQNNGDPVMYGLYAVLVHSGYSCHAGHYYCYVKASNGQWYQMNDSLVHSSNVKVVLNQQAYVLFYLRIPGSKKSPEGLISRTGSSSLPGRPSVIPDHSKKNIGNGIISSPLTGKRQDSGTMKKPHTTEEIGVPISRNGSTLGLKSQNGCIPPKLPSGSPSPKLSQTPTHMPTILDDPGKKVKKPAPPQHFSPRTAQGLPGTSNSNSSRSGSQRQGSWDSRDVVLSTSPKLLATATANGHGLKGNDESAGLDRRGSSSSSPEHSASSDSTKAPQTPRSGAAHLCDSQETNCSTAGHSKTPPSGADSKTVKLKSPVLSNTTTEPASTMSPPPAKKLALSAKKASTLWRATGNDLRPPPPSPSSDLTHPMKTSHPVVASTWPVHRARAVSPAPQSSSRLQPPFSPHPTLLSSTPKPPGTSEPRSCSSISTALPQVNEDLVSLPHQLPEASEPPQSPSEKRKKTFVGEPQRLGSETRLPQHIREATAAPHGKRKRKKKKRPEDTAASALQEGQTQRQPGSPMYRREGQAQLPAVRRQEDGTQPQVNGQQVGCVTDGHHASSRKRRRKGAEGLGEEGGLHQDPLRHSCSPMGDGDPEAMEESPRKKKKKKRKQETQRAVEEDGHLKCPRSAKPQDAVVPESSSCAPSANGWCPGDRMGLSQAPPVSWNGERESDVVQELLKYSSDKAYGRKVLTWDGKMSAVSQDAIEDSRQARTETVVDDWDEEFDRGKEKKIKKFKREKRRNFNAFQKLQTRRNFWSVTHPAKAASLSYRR
Outline: as §1

USP38 = target: T2, USP38 (UniProt Q8NB14)
T2 sequence (whole entry): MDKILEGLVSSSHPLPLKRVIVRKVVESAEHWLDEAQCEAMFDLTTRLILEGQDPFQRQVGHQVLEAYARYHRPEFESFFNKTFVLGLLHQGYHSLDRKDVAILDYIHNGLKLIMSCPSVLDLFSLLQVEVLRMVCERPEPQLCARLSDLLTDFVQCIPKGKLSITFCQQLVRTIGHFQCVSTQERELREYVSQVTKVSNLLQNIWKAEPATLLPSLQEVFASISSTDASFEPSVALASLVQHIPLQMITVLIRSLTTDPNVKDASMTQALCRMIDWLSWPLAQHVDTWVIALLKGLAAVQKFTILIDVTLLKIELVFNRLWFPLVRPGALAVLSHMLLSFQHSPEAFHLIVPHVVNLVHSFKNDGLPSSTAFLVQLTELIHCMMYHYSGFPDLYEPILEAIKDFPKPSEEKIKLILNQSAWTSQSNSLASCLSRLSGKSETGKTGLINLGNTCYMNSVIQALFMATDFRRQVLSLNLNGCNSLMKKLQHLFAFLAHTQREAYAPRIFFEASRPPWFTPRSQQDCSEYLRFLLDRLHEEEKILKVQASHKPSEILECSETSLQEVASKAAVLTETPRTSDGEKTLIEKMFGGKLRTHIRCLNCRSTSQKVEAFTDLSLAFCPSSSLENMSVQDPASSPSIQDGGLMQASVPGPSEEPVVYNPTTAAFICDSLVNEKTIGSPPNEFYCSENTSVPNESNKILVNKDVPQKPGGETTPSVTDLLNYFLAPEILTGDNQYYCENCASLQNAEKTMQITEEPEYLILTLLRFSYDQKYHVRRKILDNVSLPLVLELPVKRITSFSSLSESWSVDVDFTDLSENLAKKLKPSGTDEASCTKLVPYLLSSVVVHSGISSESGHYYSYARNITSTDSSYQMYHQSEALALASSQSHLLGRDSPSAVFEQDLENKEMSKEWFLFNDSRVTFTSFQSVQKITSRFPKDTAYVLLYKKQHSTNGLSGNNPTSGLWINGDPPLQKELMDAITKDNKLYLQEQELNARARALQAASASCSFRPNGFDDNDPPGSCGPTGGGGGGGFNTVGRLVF
Outline: as §1

USP39 = target: T3, USP39 (UniProt Q53GS9)
T3 sequence (whole entry): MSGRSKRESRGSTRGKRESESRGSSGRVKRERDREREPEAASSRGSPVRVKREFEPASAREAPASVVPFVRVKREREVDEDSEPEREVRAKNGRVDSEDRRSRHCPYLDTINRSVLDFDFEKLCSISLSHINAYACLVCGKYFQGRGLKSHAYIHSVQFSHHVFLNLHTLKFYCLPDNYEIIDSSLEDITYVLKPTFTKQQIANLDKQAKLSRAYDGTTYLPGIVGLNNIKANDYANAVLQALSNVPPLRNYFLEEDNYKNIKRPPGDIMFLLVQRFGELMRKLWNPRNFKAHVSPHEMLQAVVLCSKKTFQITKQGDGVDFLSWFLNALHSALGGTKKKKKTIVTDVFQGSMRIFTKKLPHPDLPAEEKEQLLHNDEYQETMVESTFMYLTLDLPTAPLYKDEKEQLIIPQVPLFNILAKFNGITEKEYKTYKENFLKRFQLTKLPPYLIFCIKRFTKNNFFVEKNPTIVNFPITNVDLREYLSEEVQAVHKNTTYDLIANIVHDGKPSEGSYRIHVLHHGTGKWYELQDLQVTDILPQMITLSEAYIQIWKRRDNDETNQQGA
Outline: as §1

USP4 = target: T4, USP4 (UniProt Q13107)
T4 sequence (whole entry): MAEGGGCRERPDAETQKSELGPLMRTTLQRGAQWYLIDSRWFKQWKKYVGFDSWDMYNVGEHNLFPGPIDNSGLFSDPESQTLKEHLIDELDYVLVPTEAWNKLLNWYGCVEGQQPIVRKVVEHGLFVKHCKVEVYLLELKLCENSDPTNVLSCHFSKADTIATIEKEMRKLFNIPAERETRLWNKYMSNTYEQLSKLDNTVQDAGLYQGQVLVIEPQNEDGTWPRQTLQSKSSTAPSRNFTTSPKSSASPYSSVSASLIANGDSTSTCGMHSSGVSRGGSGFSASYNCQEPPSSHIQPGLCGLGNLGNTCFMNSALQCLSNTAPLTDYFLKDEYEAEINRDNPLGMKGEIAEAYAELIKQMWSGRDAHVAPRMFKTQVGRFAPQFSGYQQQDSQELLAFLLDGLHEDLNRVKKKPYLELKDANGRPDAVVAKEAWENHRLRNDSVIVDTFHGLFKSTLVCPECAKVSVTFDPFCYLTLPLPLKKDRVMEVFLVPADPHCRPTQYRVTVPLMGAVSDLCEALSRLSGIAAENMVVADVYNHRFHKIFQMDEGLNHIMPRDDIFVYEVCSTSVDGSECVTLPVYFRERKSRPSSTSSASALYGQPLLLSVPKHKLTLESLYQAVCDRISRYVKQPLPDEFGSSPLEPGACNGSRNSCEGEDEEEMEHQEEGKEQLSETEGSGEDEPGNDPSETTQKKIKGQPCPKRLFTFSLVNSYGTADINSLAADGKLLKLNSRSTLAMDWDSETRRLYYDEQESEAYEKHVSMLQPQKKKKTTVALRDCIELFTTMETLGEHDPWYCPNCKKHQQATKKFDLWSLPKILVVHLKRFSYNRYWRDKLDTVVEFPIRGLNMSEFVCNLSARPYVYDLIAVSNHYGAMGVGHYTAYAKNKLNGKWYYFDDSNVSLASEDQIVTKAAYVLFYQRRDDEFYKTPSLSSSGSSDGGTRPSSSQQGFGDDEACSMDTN
Outline: as §1

Measured: log2 ratio of Biotin-Ahx-Ub-VS probe labelling

USP34, sequence (Q70CQ2 whole entry, the tested form may be a part): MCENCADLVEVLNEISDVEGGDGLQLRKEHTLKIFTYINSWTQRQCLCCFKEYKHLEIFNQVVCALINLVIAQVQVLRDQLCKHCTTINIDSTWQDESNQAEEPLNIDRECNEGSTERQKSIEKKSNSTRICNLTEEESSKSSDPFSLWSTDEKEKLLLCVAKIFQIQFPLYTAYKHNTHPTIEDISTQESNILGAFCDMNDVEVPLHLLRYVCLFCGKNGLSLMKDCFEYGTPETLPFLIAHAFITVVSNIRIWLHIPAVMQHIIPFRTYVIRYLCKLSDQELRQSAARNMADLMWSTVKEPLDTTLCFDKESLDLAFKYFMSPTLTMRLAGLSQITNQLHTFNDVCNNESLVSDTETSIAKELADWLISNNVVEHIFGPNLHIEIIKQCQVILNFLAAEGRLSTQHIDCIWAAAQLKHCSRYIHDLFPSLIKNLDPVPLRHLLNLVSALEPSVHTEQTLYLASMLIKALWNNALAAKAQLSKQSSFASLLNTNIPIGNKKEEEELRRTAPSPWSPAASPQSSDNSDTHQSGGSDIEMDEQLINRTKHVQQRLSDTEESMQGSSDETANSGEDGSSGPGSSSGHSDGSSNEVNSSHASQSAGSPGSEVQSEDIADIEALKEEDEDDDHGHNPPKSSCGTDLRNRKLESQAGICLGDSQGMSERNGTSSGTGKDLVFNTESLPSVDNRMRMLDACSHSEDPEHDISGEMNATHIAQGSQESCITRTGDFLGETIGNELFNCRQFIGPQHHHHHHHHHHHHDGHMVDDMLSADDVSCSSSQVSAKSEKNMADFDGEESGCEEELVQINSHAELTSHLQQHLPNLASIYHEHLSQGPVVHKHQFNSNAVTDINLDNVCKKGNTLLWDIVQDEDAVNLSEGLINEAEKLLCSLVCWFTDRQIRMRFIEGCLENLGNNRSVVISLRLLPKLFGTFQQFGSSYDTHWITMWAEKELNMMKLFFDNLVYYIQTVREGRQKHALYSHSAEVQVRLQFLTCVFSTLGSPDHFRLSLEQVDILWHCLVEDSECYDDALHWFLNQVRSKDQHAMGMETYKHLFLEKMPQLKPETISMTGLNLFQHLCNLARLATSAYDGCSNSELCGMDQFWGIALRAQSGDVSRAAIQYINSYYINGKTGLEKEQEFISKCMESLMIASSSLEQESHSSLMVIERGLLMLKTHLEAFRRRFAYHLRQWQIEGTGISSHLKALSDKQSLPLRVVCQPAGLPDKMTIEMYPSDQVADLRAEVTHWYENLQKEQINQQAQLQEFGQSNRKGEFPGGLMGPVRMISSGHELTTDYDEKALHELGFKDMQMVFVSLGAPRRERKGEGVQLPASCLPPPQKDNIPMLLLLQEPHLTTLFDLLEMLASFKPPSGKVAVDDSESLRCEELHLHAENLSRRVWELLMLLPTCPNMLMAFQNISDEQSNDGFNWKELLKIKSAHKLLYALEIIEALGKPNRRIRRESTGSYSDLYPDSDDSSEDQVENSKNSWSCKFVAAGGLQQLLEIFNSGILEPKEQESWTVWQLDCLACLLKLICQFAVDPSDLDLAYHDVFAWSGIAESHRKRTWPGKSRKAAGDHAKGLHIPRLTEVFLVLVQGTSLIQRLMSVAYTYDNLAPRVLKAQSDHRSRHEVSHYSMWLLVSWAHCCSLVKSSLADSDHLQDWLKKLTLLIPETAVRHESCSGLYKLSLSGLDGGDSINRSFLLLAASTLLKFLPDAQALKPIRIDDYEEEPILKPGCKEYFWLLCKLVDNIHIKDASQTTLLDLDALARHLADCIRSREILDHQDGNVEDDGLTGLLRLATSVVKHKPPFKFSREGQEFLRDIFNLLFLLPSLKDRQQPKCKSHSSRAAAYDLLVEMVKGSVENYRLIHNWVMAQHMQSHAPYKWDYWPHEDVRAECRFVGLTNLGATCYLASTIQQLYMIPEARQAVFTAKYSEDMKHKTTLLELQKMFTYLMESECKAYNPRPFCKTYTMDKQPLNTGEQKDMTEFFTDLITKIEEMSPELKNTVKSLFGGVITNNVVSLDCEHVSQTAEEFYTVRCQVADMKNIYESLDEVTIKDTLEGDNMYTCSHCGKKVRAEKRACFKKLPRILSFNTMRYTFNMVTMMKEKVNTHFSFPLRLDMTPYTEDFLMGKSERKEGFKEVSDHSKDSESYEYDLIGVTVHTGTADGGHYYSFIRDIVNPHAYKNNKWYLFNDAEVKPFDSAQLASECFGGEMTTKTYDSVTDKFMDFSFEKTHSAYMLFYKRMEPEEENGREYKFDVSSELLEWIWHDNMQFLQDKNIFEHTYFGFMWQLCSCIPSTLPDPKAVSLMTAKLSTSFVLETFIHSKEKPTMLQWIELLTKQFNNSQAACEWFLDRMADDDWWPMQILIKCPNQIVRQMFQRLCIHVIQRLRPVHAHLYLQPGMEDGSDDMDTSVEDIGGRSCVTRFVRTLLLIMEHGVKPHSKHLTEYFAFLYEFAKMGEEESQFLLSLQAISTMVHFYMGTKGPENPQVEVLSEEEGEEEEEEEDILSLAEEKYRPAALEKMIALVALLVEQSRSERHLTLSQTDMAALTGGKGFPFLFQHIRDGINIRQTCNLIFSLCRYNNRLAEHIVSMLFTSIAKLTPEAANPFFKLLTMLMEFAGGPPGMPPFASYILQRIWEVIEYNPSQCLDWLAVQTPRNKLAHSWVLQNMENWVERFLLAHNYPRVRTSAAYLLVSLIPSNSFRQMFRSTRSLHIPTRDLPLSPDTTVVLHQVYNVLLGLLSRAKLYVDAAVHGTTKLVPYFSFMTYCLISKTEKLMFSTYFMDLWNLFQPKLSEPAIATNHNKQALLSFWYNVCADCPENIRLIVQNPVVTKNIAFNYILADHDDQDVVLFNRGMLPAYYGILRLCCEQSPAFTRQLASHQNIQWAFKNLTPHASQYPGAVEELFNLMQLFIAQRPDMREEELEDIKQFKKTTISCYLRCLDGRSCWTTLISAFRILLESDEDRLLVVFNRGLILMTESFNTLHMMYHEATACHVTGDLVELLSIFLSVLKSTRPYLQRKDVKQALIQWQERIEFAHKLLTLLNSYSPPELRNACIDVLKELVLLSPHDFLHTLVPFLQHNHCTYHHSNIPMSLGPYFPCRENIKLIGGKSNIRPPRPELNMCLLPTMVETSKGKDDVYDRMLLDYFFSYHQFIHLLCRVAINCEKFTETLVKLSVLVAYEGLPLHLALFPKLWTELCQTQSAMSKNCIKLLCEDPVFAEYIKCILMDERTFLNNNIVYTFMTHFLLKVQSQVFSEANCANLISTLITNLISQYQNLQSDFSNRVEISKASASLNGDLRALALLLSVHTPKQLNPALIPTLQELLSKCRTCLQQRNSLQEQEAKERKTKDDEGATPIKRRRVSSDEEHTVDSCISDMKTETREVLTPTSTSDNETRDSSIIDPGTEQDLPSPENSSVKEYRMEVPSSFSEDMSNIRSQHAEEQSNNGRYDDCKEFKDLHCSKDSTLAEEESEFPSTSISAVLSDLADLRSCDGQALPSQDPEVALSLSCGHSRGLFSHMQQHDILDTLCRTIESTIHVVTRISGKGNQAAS

Cc1cc(Cl)ccc1NC(=O)CCl
inactive: USP34 -0.254 | USP36 -0.182 | USP38 -0.0702 | USP39 0.072 | USP4 -0.0162

From the supplement of paper PMC11732987, “Enantioselective OTUD7B fragment discovery through chemoproteomics screening and high-throughput optimisation” (Communications Chemistry, 2025)
